Measured values from PubChem BioAssay AID1457 (National Center for Advancing Translational Sciences (NCATS), 2008).
The whole screen tested about 210,000 compounds, of which about 730 (0.35%) were called active. Roughly 1% stayed inconclusive and do not appear here. The call rests on the fitted dose curve; in most records, active means well fitted inhibition curve with a large enough effect; inconclusive means small, poorly fitted or top-dose-only effect; inactive means no such curve, though single readings can be large or run the other way. The entries come from a sample that favours actives as a whole.

Assay: qHTS Assay for Identifying the Cell-Membrane Permeable IMPase Inhibitors: Potentiation with Lithium;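 further: IP1 builds up when IMPase is blocked and the TR-FRET signal falls; nearly all actives have a fitted effect of over 50% in size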
Settings: CHO-M1 cells, IP1 TR-FRET (IP-One), carbachol + lithium; series mostly up to 59.4 µM
Source text: NIH Chemical Genomics Center [NCGC]
NIH Molecular Libraries Probe Production centers Network [MLPCN]
Assay Submitter (PI): Wei Zheng
Lithium has been widely used for the treatment of bipolar disorder. But lithium has a narrow therapeutic index and it can cause side effects such as thirst, weight gain, tremor, polyuria and memory problems. Although the mechanism for lithium action in treatment of bipolar disorder is still not fully understood, inhibition of inositol monophosphatase (IMPase) and the subsequent depletion of the inositol pool in living cells have been implicated as the primary therapeutic benefit of lithium therapy. Therefore, a selective IMPase inhibitor with reduced side effects might be a good drug candidate to replace lithium for the treatment of bipolar disorder. Several IMPase inhibitors have been discovered previously. However, they are not suitable for therapeutic use because of their poor cell membrane penetrability or oral bioavailability; the development of new cell-permeable IMPase inhibitors is needed.
IMPase catalyzes the hydrolysis of inositol-1-phosphate (IP1) to release free inositol. Binding of an agonist to a Gq coupled GPCR results in the activation of PLC, which hydrolyzes the PIP2 to form inositol-1,4,5-trisphosphate (IP3) and diacyl glycerol (DAG). While DAG activates protein kinase C (PKC), IP3 triggers the elevation of intracellular free Ca2+. The IP3 is very rapidly inactivated by hydrolysis to IP2, IP1 and then inositol by a series of enzymes including IMPase. Free inositols are used for synthesis of PI and thus start another inositol cycle.
To identify new cell-permeable IMPase inhibitors, we developed a cell-based IMPase assay in which the cytosolic IP1 is measured by a time-resolved fluorescence resonance energy transfer (TR-FRET) assay. In this assay, an IP1 specific antibody is used to detect the labeled IP1 tracer. When the cell lysate contains the elevated IP1 due to the inhibition of IMPase, the TR-FRET between the labeled antibody and IP1 tracer is disrupted resulting in a reduction in the total signal. Since the TR-FRET is used, this cell-based assay is a homogenous assay without cell wash and medium change that is suitable for assay miniaturization and HTS. In this particular assay, a small amount of lithium is added to potentiate the response of weak activators.
NCGC Assay Protocol Summary:
A Chinese hamster ovary (CHO) cell line stably expressing the M1 receptor (CHO-M1) was obtained from ATCC and maintained in F-12 Kaighn's media (Invitrogen, Carlsbad, CA) supplemented with 10 % FBS, 100 units/ml penicillin, 100 ug/ml streptomycin and 250 ug/ml geneticin at 37C, 5% CO2 in a humidified atmosphere. Before the assay, aliquots of cells were frozen and stored at -135C. The assay was performed in 1536-well format. Data are reported for both the ratio of the two emission wavelengths, and also for the component 'donor' channel, Em2=620. […] AC50 values were determined from concentration-response data modeled with the standard Hill equation.
(1) Frozen CHO-M1 cells were thaw, washed once with fresh media and resuspended in F12K media containing 10% FBS, 100 units/ml penicillin and 100 ug/ml streptomycin. Cells were plated at 4ul/well (2000 cells) in white, tissue culture treated 1536-well plates, and then cultured at 37C, 5 % CO2 for 16 to 30 hours.
(2) Add 23 nl/well of compound in DMSO solution. The final titration for each compound was between 0.6 nM and 46 uM.
(4) Incubation at 37C, 5 % CO2 for 30 min.
(5) Add 1 ul/well of d2-conjugated IP1 (d2-IP1) and 1 ul/well of Eu+ cryptate conjugated anti-IP1 antibody (Eu+-Ab) prepared in the cell lysis buffer, both from the IP-One kit (Cisbio, MA).
(6) Incubate at room temperature for 10 minutes.
(7) Detect the assay plate (Ex = 320, Em1 =665 and Em2 620) in a ViewLux plate reader.
Potency means the concentration at half of the fitted maximal effect.

Potency, active:
COc1ccc(CC(=O)Nc2ccc(-c3nnc(-c4ccccc4)o3)cc2)cc1 10 µM
O=C(O)COc1ccc(-c2nccc(-c3cccs3)n2)cc1 10 µM
Cc1nc2cc(NC(=O)CSc3nc4c(C)cccc4cc3C#N)ccc2s1 11.2 µM
CCN(CC)C(=O)c1sc2nc(-c3ccccc3)ccc2c1N 10 µM
Cc1nc(SCC(=O)Nc2cc(C)on2)c2c3c(sc2n1)CCCC3 10 µM
COc1ccc(/C(O)=C2/C(=O)C(=O)N(c3nc(C)c(C)s3)C2c2ccco2)cc1 (stereo not given) 12.6 µM
COc1ccc(-c2nc3cnc(Oc4ccccc4)nc3n(Cc3cccs3)c2=O)cc1 8.91 µM
O=C1CN(c2nc(-c3ccccc3)c3cc(Br)ccc3n2)c2ccccc2N1 12.6 µM
N#Cc1ccccc1NC(=O)c1cccc(COc2ccc(Cl)cc2Cl)c1 8.91 µM
C[N+](C)(CCCCCC[N+](C)(C)CCCN1C(=O)c2cccc3cccc(c23)C1=O)CCCN1C(=O)c2cccc3cccc(c23)C1=O 10 µM
Cc1ccccc1OC/C(O)=C(\C#N)c1nc2ccccc2[nH]1 12.6 µM
O=C(Nc1c(-c2ccccc2)nc2c(Br)cc(Br)cn12)c1ccco1 10 µM
C=CCN(CC=C)S(=O)(=O)c1ccc(C(=O)Nc2sc3c(c2C(N)=O)CCCCC3)cc1 10 µM
COCc1cc(C)nc(SCC(=O)Nc2cccc(C)c2)c1C#N 22.4 µM

Potency, inactive:
CC1=C2[C@@H](O)[C@H]([C@@H](C)C(=O)NCCC(C)C)CC[C@@]2(C)C=CC1=O
Cc1cc(C)c(C#N)c(SCC(=O)Nc2ccccc2)n1
COC(=O)CSc1nccc(-c2cccs2)n1
CC(=O)c1sc(NC(=O)c2cccc3ccccc23)nc1C
CSc1ncnc2sc(C)c(C)c12
OC[C@H]1O[C@@H](n2cnc3c(N[C@H]4CC5CCC4C5)ncnc32)[C@H](O)[C@@H]1O (stereo not given in full)
CCCCC/C=C\CC1OC1CCCCCCCC(=O)O (stereo not given)
C#CCCOC(=O)N1C2=NC(C(=O)OC)=C(C(=O)OC)[C@@H]3N(C)c4ccc(OC)cc4[C@]23C[C@H]1C(=O)OC
C=CCC1CCC(=O)N2CCCC12 (stereo not given)
O=C(COC(=O)c1ccccc1)Nc1ccccc1Sc1ccccc1
Cc1cc(C)n(-c2nc(SCC(=O)N3CCCC3)c3c4c(sc3n2)CCCC4)n1
O=C(c1ccco1)N1CCC2(CC1)CN(c1ncccn1)C2
Cc1ccc(C(=O)c2c(NC(=O)c3ccncc3)sc3c2CCCC3)cc1
C=C(C(C)=O)C(O)c1ccc([N+](=O)[O-])cc1 (stereo not given)
COc1ccc(/C=C2\NC(=O)[C@@H]3Cc4ccccc4CN3C2=O)cc1
Cc1ccc(-c2csc(SCC(=O)Nc3cc(C)on3)n2)cc1
COc1ccccc1C1/C(=C(/O)c2ccc(OC(C)C)cc2)C(=O)C(=O)N1c1cc(C)on1 (stereo not given)
COc1ccc(/C(O)=C2\C(=O)C(=O)N(Cc3ccco3)C2c2ccc(OC)cc2OC)cc1 (stereo not given)
C=CCN(CC=C)S(=O)(=O)c1ccc(C(=O)Nc2nc3c(s2)CCc2ccccc2-3)cc1
COC(=O)N1C(/C=C/C=C/c2ccc(OC)cc2)=Cc2ccccc2C1CC(C)=O (stereo not given)
Cc1c(Cc2ccccc2)c(=O)oc2cc(OCC(N)=O)ccc12
CCN1C(=O)N[C@@H](c2ccccc2)[C@H](C(C)=O)[C@H]1C
COc1ccc(-c2nc(-c3ccccc3)oc2Nc2ccc3ccccc3c2)cc1
O=C(CN1C(=O)c2cccc3cccc(c23)C1=O)N1CCCCC1
CC(C)(C)OC(=O)NCCCC1=CC2=CC(=O)C(C)(OC(=O)c3ccco3)C(=O)C2=CO1 (stereo not given)
COCc1cc(C)nc(Nc2cc(C)ccc2C)c1C#N
COc1ccc(CC(=O)Nc2ccc(C(=O)NC(C)(C)C)cc2)cc1
CCOC(=O)C1=C(C(=O)OCC)C(C(=O)OCC)N(S(=O)(=O)C(F)(F)F)c2ccccc21 (stereo not given)
O=C(Nc1ccnc(-c2ccncc2)n1)c1cccs1
Cc1nonc1NC(=O)CSc1nc2ccccc2cc1C#N
COc1cccc(C2/C(=C(/O)c3ccncc3)C(=O)C(=O)N2CCCN(C)C)c1 (stereo not given)
CCOC(=O)c1ccc(Nc2cc(C)nc3nc(C)nn23)cc1
CCN(CC)CCN1C(=O)C(=O)/C(=C(/O)c2ccccc2)C1c1ccccc1F (stereo not given)
O=C(Nc1ccc(Sc2ccc(Br)cc2)cc1)c1ccco1
C/C(Nc1ccc2oc(=O)ccc2c1)=C1/C(=O)CC2[C@@H]1C2(C)C (stereo not given in full)
COC(=O)C1=C(C(=O)OC)[C@@H]2N(C)c3ccccc3[C@@]23C[C@@H](C(=O)OC)N(C(=O)c2ccco2)C3=N1
CC1(OC(=O)c2ccc(Cl)nc2)C(=O)Cc2cc(-c3ccsc3)ncc2C1=O (stereo not given)
N#C/C(=C(/O)COC(=O)COc1ccc(Cl)cc1)c1nc2ccccc2[nH]1
NC(=O)COc1ccc2c3c(c(=O)oc2c1)CCCCC3
CC[C@@]12C=C(/C=C/c3ccccc3)[C@](CC)(C1)[C@H](c1ccccc1)CC2=O
C[C@H]1Cc2c(COc3ccccc3)nc3c(c2CO1)CN(C(=O)Nc1cccc(C#N)c1)CC3
Cc1ccccc1NC(=O)c1cnn(-c2ccccc2)c1NC(=O)c1ccco1
COC(=O)C1=C(C(=O)OC)[C@@H]2N(C)c3ccccc3[C@@]23C[C@@H](C(=O)OC)N(C(C)=O)C3=N1
CCCCS(=O)(=O)N1C2=NC(C(=O)OC)=C(C(=O)OC)[C@@H]3N(Cc4ccccc4)c4ccccc4[C@]23C[C@H]1C(=O)OC
CC(=O)Oc1ccc(NC(=O)CCC2CCCCC2)c(C(=O)O)c1
COC(=O)C1=C(C(=O)OC)[C@@H]2Nc3ccccc3[C@@]23C[C@@H](C(=O)OC)N(S(=O)(=O)c2ccc([N+](=O)[O-])cc2)C3=N1
COCCN1C(=O)N[C@@H](CCc2ccccc2)[C@H](C(C)=O)[C@H]1C
Cc1ccc(S(=O)(=O)N2CC(=O)Nc3ccccc32)cc1C
Cc1ccc(C)c(S(=O)(=O)N2CC(=O)Nc3ccccc32)c1
COc1ccc2c(c1)O[C@@H](c1ccc3c(c1)OCO3)[C@H](OC(=O)NCc1ccco1)C2=O
CCCCC/C=C\C/C=C\CCCCCCCCCC(=O)O
CC(C)C[C@H](NC(=O)[C@H](O)[C@H](N)Cc1ccccc1)C(=O)O
CCCCC/C=C\C/C=C\CCCCCCCCCC(N)=O
COc1ccc(OC)c(-n2c(=S)[nH]c3cc(C(=O)N4CCCCC4)ccc3c2=O)c1
COC(=O)CCCC1=CC2=CC(=O)C(C)(OC(=O)c3cccs3)C(=O)C2=CN1c1cccc(C#N)c1 (stereo not given)
CCC(C)[C@@H](N)C(=O)O (stereo not given in full)
CCCCC[C@H](O)/C=C/[C@@H]1[C@@H](CC(=O)CCC(=O)O)[C@@H](O)C[C@H]1O
CC(=O)OC1C([N+]2(C)CCCCC2)C[C@H]2C3CC[C@H]4C[C@H](OC(C)=O)C([N+]5(C)CCCCC5)CC4(C)C3CCC12C (stereo not given in full)
CC(C)(C)OC(=O)NCCCCC1=CC2=CC(=O)C(C)(OC(=O)c3cccs3)C(=O)C2=CO1 (stereo not given)
O=C1c2cccc3cccc(c23)C(=O)N1CCCCCc1n[nH]c(=S)o1
COC(=O)c1ccc(CSc2nc3ccccc3c(=O)n2-c2cccc(OC)c2)o1
O=C1OCCN1C(=O)[C@H]1[C@H](c2ccc(Cl)cc2)C(c2cccc(Cl)c2)=NN1c1ccc(Br)cc1
CC(Nc1oc(-c2ccccc2)nc1-c1ccccc1)c1ccccc1 (stereo not given)
COc1ccc(-c2nc3c(c4c2C[C@H](c2ccccc2)OC4)CN(C(=O)c2cccnc2)CC3)c(C)c1
COC(=O)CC1c2ccccc2C(Cc2ccc(OC)cc2)=C(C)N1C(=O)OC (stereo not given)
Nc1nc2c(ncn2[C@@H]2O[C@H](COP(=O)(O)OP(=O)(O)OP(=O)(O)O)[C@@H](O)C2O)c(=O)[nH]1 (stereo not given in full)
c1ccc2sc(SCCSc3nc4ccccc4s3)nc2c1
N#C/C(=C(/O)COc1cccc2ccccc12)c1nc2ccccc2[nH]1
COC(C)C(C(=O)OCC1=CCN2CC[C@H](O)[C@@H]12)C(C)C (stereo not given in full)
C[C@H]1Cc2c(-c3ccccc3)nc3c(c2CO1)CN(S(=O)(=O)c1ccc(Cl)c2nonc12)CC3
CC(O)[C@@H](N)C(=O)O (stereo not given in full)
COC(=O)CCCC1=CC2=CC(=O)C(C)(OC(=O)c3cccs3)C(=O)C2=CN1CC1CC1 (stereo not given)
COc1ccc(-c2nc3c(c4c2C[C@H](c2ccccc2)OC4)CN(C(=O)C2CC2)CC3)c(C)c1
CCOC(=O)C1=C(C)c2ccccc2OC1(C)C(=O)OCC (stereo not given)
Cc1csc(-c2coc3cc(O[C@@H]4O[C@H](CO)[C@@H](O)[C@@H](O)[C@H]4O)ccc3c2=O)n1
CC(=O)c1cc(NC(=O)c2ccccc2)c(=O)oc1/C=C/N(C)C
COc1cccc(CC(=O)N2CCc3nc(COc4ccccc4)c4c(c3C2)CO[C@@H](C)C4)c1
CCCCCCCC/C=C\CCCCCCCC(=O)NCC(=O)O
CC1(C)O[C@@H]2C[C@@H]3[C@H]4C[C@@H](F)C5=CC(=O)C=C[C@]5(C)[C@@]4(F)[C@@H](O)C[C@]3(C)[C@]2(C(=O)CO)O1
CSc1ccc(C#N)cc1NC(=O)c1cccc(Cl)c1
CNc1nccc(-c2ccc(Cl)cc2)c1C#N
